Screen size: about 1,900 compounds; about 240 (13%) were called active. This is one part of a sample in which actives are shown more often than they occur. A number with no mark means an inactive call.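 The calls were made as follows: active = mean inhibition at least 40% at 20 µM, or signal 3 deviations below plate average, so some actives read negative; inactive = the rest.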

This note sets out measurements from PubChem BioAssay AID602333 (Sanford-Burnham Center for Chemical Genomics, 2012).

In the assay the target is Prothrombin (Bos taurus) (UniProt P00735). In words: bovine thrombin protease inhibition, confirmation, counter-screen for Rpn11 inhibitor project, biochemical, fluorescence polarization, single concentration (AID 602333).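 Also: plate controls were thrombin with DMSO for no effect and buffer wells lacking thrombin for full effect.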 To be noted: bovine thrombin cleavage of Ub4-pepOG, at 20 µM, active compounds read high.
Chain of Prothrombin (Bos taurus) (P00735 whole entry, looked up): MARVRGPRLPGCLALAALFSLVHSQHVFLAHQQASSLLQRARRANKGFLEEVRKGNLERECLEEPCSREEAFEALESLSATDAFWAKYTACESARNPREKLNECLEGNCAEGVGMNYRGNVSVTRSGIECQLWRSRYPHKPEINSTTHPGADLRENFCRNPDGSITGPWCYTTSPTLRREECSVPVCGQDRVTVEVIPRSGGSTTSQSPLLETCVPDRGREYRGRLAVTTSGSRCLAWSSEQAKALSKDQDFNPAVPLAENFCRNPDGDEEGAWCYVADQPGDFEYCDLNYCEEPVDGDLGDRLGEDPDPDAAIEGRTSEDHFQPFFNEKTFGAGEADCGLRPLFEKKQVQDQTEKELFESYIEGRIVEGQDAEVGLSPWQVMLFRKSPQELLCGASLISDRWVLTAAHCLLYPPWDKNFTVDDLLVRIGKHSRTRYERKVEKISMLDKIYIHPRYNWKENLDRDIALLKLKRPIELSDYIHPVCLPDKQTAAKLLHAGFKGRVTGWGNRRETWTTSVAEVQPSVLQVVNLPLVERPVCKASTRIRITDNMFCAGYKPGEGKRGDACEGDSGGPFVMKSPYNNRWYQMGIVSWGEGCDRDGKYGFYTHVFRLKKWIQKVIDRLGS
Take `CCN1C(=O)C(=Cc2c(C)n(CC(=O)NCC3CCCO3)c3ccccc23)C(=O)N(CC)C1=S` (stereo not drawn): the inhibition is 53.3% (active).

Turning to `Cc1cccc(N2C(=O)NC(=O)/C(=C\c3cnn(-c4ccccc4)c3)C2=O)c1`, the inhibition was 6.14%.

Regarding `O=c1[nH]c(=O)n(Cc2ccccc2)c(O)c1/C=N/Nc1c(F)c(F)c(F)c(F)c1F`, the inhibition is 12.8%.
